# Data taken from PubChem BioAssay.
# Activity calls are given as the source filed them.
# Assays:
# Albumin (Bos taurus) = Albumin (Bos taurus) (UniProt P02769); assay: compounds binding labelled BSA control protein – biochemical, small-molecule microarray, Alexa647 label, 635/667 nm fluorescence, artefact control for SMM control protein annotation, profiling panel (AID 1118); details: BSA-A647 binding, fluorescence 635 nm, higher = more signal;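 note: score merges 667 nm emission intensity and signal-to-noise per printed compound spot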
# [1] = probe aXIP binding to arrayed compounds – biochemical, NeuroSMM set, 635/667 nm fluorescence, primary screen (AID 1119); details: small-molecule microarray, higher = more signal, called active from +8 up or from −8 down;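 note: probe is the protein aXip251-270 applied at 1 µg/mL to compound-printed slides; binding of probe to printed compounds measured as 667 nm fluorescence plus signal to noise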
# [2] = probe aNOTCH3 binding on compound microarray – biochemical, small-molecule microarray, 635/667 nm fluorescence, primary screen (AID 1120); details: higher = more signal;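 note: probe is a biotin-tagged antibody raised against NOTCH3 rather than NOTCH3 protein; score merges spot fluorescence near 667 nm with spot signal to noise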
# [3] = probe aNOTCH2 binding on compound microarray – biochemical, small-molecule microarray, 635/667 nm fluorescence, primary screen (AID 1121); details: higher = more signal;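 note: score merges feature fluorescence read at 667 nm with its signal to noise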
# [4] = target: Carbonic anhydrase 2 (Homo sapiens) (UniProt P00918); assay: compounds binding carbonic anhydrase 2 – biochemical, small-molecule microarray, Alexa647-labelled CAII, profiling panel (AID 1122); details: CAII-A647 binding fluorescence, higher = more signal
# [5] = COS7 lysate on small-molecule microarray, probe aHis, 635 nm (AID 1123); details: COS7 cell lysate, fluorescence, higher = more signal;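 note: z-score combines 667nm fluorescence intensity with signal-to-noise per printed compound spot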
# [6] = probe aLAP1 signal on lysate-treated microarray – cell lysate, small-molecule microarray, COS7 lysate, primary screen (AID 1124); details: probe aLAP1, fluorescence, higher = more signal;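 note: lysate comes from COS7 cells expressing LAP1 and is applied at 0.3 µg/mL; score merges spot fluorescence near 667 nm with signal-to-noise over triplicate slides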
# Sam68 (KHDRBS1) = assay: compounds binding KHDRBS1 protein – biochemical, small-molecule microarray, 635 nm fluorescence, primary screen (AID 1125); details: higher = more signal;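 note: score merges 667 nm channel intensity with signal to noise over triplicate slides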
# [7] = tested on: Chordin-like protein 2 (CHRDL2); assay: compounds binding chordin-like 2 – biochemical, small-molecule microarray, 635 nm fluorescence, primary screen (AID 1126); details: fluorescence 635 nm, higher = more signal;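 note: printed compound slides probed with Chrdl2 protein at 4 µg/mL for 1 h at 4 C; score merges 667 nm emission intensity with signal to noise over three replicate slides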
# [8] = target: Concanavalin-A (Canavalia ensiformis) (UniProt P02866); assay: compounds binding concanavalin A lectin – biochemical, small-molecule microarray, Alexa647 label, 635 nm, artefact control for SMM control protein annotation, primary screen (AID 1127); details: ConA-A647 binding fluorescence, higher = more signal;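 note: z combines 667 nm emission intensity with signal-to-noise across three replicate slides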
# Sequence of Concanavalin-A (Canavalia ensiformis) (P02866 whole entry, looked up): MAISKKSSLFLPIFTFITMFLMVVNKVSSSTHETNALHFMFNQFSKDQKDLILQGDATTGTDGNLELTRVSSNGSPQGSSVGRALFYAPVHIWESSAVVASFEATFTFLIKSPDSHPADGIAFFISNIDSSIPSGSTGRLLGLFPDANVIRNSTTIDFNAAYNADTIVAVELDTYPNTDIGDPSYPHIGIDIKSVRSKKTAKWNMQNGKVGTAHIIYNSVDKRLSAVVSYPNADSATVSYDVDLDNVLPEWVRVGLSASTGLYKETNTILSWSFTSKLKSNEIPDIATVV
# Sequence of Albumin (Bos taurus) (P02769 whole entry, looked up): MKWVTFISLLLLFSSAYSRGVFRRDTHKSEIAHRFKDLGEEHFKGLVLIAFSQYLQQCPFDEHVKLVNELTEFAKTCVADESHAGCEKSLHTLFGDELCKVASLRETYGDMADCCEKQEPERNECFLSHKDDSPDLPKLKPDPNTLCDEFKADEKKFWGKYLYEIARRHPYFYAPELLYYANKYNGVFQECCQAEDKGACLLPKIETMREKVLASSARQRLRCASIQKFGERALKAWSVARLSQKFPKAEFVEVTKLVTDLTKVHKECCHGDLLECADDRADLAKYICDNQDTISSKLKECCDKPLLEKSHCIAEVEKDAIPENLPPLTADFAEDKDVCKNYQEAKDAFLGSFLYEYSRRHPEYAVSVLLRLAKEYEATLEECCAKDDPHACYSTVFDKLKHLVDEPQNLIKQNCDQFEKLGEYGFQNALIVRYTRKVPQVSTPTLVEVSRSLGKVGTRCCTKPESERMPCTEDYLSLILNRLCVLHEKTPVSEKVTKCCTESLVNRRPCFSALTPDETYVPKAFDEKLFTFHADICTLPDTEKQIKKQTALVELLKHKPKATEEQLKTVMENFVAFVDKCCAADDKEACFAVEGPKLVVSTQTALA
Structure (SMILES),composite z-score (Albumin (Bos taurus)),composite Z-score [1],composite z-score [2],composite z-score [3],composite z-score [4],composite z-score [5],composite z-score [6],composite z-score (Sam68 (KHDRBS1)),composite z-score [7],composite z-score [8]
N#Cc1ccc(NN2C(C(O)c3ccc([N+](=O)[O-])cc3)C=CC3C(=O)N(c4ccccc4)C(=O)C32)cc1 (stereo not given),0.552,0.156 (inactive),0.0847,0.181,0.758,2.75,0.833,1.3,0.0881,0.647
COCCCNC(=O)[C@@]1(CCC(=O)OC(C)(C)C)N=C(c2ccc(OCCCO)cc2)O[C@H]1c1ccccc1CN=[N+]=[N-],0.642,-0.371 (inactive),0.433,0.0716,0.577,3.34,1.53,1.26,-0.105,0.8
COc1cc2c(cc1O)C(C)N(Cc1cccc(OC(F)(F)F)c1)CC2 (stereo not given),0.986,0.414 (inactive),-0.0204,-0.0839,0.662,2.23,0.572,0.851,-0.236,0.446
Cc1ccc(S[C@]2(C(=O)NCCN3CCOCC3)CC(=O)N(Cc3cc(C(F)(F)F)cc(C(F)(F)F)c3)[C@@H]2c2ccc(CO)cc2I)cc1,0.59,-1.18 (inactive),-0.214,-0.164,0.661,0.373,-0.0586,0.134,-1.16,-0.13
[N-]=[N+]=NCc1ccccc1C[C@]1(C(=O)NCC(O)CO)N=C(c2ccc(OCCCO)cc2)O[C@H]1c1ccccc1N=[N+]=[N-] (stereo not given in full),0.675,0.529 (inactive),0.254,-0.0059,0.652,1.57,0.0131,0.283,-0.44,0.565
CC(C)NC(=O)[C@@]1(Cc2ccccc2I)c2ccccc2C(=O)N(Cc2ccccc2)[C@H]1c1ccc(CO)cc1,0.162,1.17 (inactive),0.204,-0.0608,0.481,1.96,0.206,1.29,0.325,0.968
COc1ccc(C#Cc2ccc3c(c2)[C@]2(C(=O)N3)[C@H](C(=O)NC[C@H](O)c3ccccc3)[C@H]3C(=O)O[C@H](c4ccccc4)[C@H](c4ccccc4)N3[C@@H]2c2ccccc2OCCO)cc1,0.566,0.29 (inactive),0.175,-0.0157,0.575,1.8,1.03,1.29,0.469,1.14
COC(=O)[C@@]1(Cc2ccccc2)[C@H]2c3cc(C(=O)N4CCCC4)n(Cc4ccc(C)o4)c3C[C@H]2CN1C(=O)c1ccccc1,0.905,-0.56 (inactive),0.415,0.0263,0.787,0.597,0.487,0.17,-0.589,-0.289
CCCCCCc1nc(CCCc2cc3c(c(CCCCCC)n2)[Si](C(C)C)(C(C)C)OC3)cc2c1[Si](C(C)C)(C(C)C)OC2,-1.17,-0.295 (inactive),-0.0427,-0.0649,-0.567,0.111,0.0313,-0.641,0.21,-0.569
O=C1O[C@@H](c2ccccc2)[C@@H](c2ccccc2)N2[C@@H](c3ccc(OCCO)cc3)[C@]3(C(=O)Nc4ccccc43)[C@@H](C(=O)Nc3nc4ccccc4s3)[C@H]12,0.915,0.755 (inactive),0.372,-0.0028,0.593,2.45,0.262,1.3,0.477,1.11
COCCOC(=O)N1C(=O)[C@@]2(c3cc(C#CCNC(N)=O)ccc31)[C@H](c1ccc(O)cc1)N1[C@H](c3ccccc3)[C@H](c3ccccc3)OC(=O)[C@H]1[C@@H]2C(=O)Nc1nc2ccccc2s1,0.0631,-0.162 (inactive),0.111,-0.0432,0.266,1.17,0.243,0.942,0.554,1.09
COCCCNC(=O)[C@@]1(C)c2ccccc2C(=O)N(Cc2cc(C(F)(F)F)cc(C(F)(F)F)c2)[C@H]1c1ccc(CO)cc1,-0.0502,0.318 (inactive),-0.256,-0.0173,0.74,1.68,-0.066,-0.21,-2.46,0.851
CS(=O)(=O)CCOC(=O)C1=CC(c2ccc(CO)cc2)=CC(C2CC2)N(Cc2cc3c(cc2Br)OCO3)C=C1C(=O)OCCS(C)(=O)=O (stereo not given),0.381,-0.0662 (inactive),0.143,-0.0902,0.618,2.29,0.487,1.3,0.37,0.927
C=CCOC(=O)[C@@H]1[C@H]2C(=O)O[C@H](c3ccccc3)[C@H](c3ccccc3)N2[C@H](c2ccc(OCCOC(=O)[C@@H]3C[C@@H]4C(=O)NCC(=O)N4[C@@H]3c3cccc(OCCO)c3)cc2)[C@@]12C(=O)Nc1ccc(I)cc12,-0.991,-0.0135 (inactive),-0.0835,-0.0242,0.501,1.59,0.875,1.3,0.926,0.964
O=c1oc(-c2ccccc2)nc2cc(Br)ccc12,-0.163,-0.12 (inactive),-0.0647,-0.0984,-0.0912,0.704,0.107,0.0872,0.875,0.666
COc1ccc(C(O)C2C=CC3C(=O)NC(=O)C3N2Nc2ccccn2)cc1OCc1ccccc1 (stereo not given),0.68,0.0296 (inactive),0.089,-0.0308,0.855,1.76,0.759,-0.255,0.0961,0.212
CC(=O)NCCCC[C@@H]1NC(=O)[C@H]2C[C@@H](C(=O)NCCCCCC[N+](C)(C)C)[C@@H](c3cccc(OCCO)c3)N2C1=O,0.0306,0.526 (inactive),0.15,-0.106,0.607,1.19,-0.165,1.04,1.45,0.904
COCCOC(=O)N1C(=O)[C@@]2(c3cc(C#CCC(C(=O)OC)C(=O)OC)ccc31)[C@H](c1ccccc1OCCO)N1[C@H](c3ccccc3)[C@H](c3ccccc3)OC(=O)[C@H]1[C@@H]2C(N)=O,0.101,-0.167 (inactive),0.173,-0.0357,0.503,2.03,1.5,1.25,0.237,1.07
C=CC[C@]1(C(=O)N2CCOCC2)N=C(c2ccc(OCCCO)cc2)O[C@H]1c1ccccc1,0.758,-0.128 (inactive),0.0225,-0.0906,0.785,3.15,0.446,0.618,-0.0547,1.09
CC(C)(C)N1CC=CC23O[C@@H]4/C=C\CCCOC(=O)C4[C@H]2C(=O)N(CCO)[C@@H]3C1=O (stereo not given in full),0.268,0.103 (inactive),-0.36,-0.204,0.872,0.575,0.29,-0.13,-0.0702,-0.0702
COC(=O)c1c(CC[C@@H](CO)NC(=O)N[C@@H](Cc2ccccc2)Cn2cc(C3(O)CCCCC3)nn2)oc(C(C)=O)c1C(=O)OC,0.357,-0.0293 (inactive),0.0893,-0.0942,0.253,0.287,-0.0804,1.29,0.625,0.82
CO[C@H]1O[C@H](CO)[C@@H](OC(=O)Nc2ccc(Oc3ccccc3)cc2)[C@H](OC(=O)Nc2ccccc2)[C@H]1OC(=O)Nc1ccccc1,0.832,0.914 (inactive),0.295,-0.0064,0.467,2.09,-0.0652,1.3,-0.0078,1.16
C=CC(COC(C)=O)NS(=O)(=O)c1ccc(Br)cc1 (stereo not given),-0.68,0.0518 (inactive),-0.0337,-0.133,-0.0235,-0.01,0.0423,0.591,0.912,0.682
CC(C)C(O)C1C=CC2C(=O)N(c3ccccc3)C(=O)C2N1Nc1ccc(C#N)cc1 (stereo not given),1.03,2.09 (inactive),0.276,0.0883,0.842,2.73,0.997,1.26,-0.387,1.19
CC1CC/C=C\[C@H]2OC34C=CCN(Cc5ccccc5)C(=O)[C@H]3N(CCCCCO)C(=O)[C@@H]4C2C(=O)O1 (stereo not given in full),0.363,0.815 (inactive),-0.213,-0.19,0.871,-0.351,1.4,-0.883,-0.0737,-0.811
O=c1cccc(C=Cc2ccccc2)o1,-0.828,0.0786 (inactive),-0.178,-0.126,-0.228,-0.386,0.224,-0.0848,-1.58,-0.514
COC(=O)[C@@]1(Cc2ccc(F)cc2)[C@H]2c3cc(C(=O)N4CCCC4)n(Cc4cccc5ccccc45)c3C[C@H]2CN1C(=O)c1ccccc1,1.08,-0.421 (inactive),0.535,0.173,0.533,3.22,0.513,1.07,-0.411,0.405
